Data: PubChem BioAssay

What follows are compounds tested on Inhibin beta A chain (activin A) (assay: INHBA (activin A) binders on microarrays, primary screen, biochemical, small-molecule microarray, 635 nm fluorescence scan (AID 1107;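 further: mouse activin A protein probed at 4.33 µg/mL on printed slides; score merges bound-protein fluorescence near 667 nm with spot signal-to-noise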)). Details: small-molecule microarray binding, higher = more signal.

Compound | composite z-score
CC(C)(C)OC(=O)CC[C@]1(C(=O)N2CCCCC2)COC(c2ccc(OCCCO)cc2)=N1 | 0.567
NC(=O)[C@H]1[C@@H]2C(=O)O[C@@H](c3ccccc3)[C@@H](c3ccccc3)N2[C@@H](c2ccc(O)cc2)[C@]12C(=O)Nc1ccc(C#CC3=CCCCC3)cc12 | 0.0756
CN1C(=O)[C@@]2(Cc3ccccc3)N=C(c3ccc(OCCCO)cc3)O[C@H]2c2ccccc21 | 1.16
Cc1nc2cc(Br)ccc2c(=O)n1Cc1cccc(O)c1 | -0.022
Cc1ccc(N2C(=O)c3ccccc3[C@](C)(C(=O)NCc3ccccc3)[C@@H]2c2ccc(CO)cc2)nc1 | 1.21
CCCNC(=O)[C@@]1(Sc2ccc(C)cc2)CC(=O)N(C2CCCCC2)[C@@H]1c1ccc(CO)cc1I | -0.277
COC(=O)[C@@]1(Cc2ccc(F)cc2)[C@H]2c3cc(C(=O)N(C)C)n(Cc4c(CO)[nH]cc(C)c4=O)c3C[C@H]2CN1C(=O)c1ccccc1 | 0.693
O=C1C2C=CC(C(O)c3ccco3)N(Nc3ccccc3)C2C(=O)N1c1ccccc1 (configuration not stated) | 0.781
C=C(COC)C(=O)CC[C@H](OC(C)=O)c1ccc(OCCO)cc1 | 0.136
COCCOC(=O)N1C(=O)[C@@]2(c3cc(C#CC4=CCCCC4)ccc31)[C@H](c1ccc(O)cc1)N1[C@H](c3ccccc3)[C@H](c3ccccc3)OC(=O)[C@H]1[C@@H]2C(=O)NC[C@H](O)c1ccccc1 | 0.528
[N-]=[N+]=NC[C@H](Cc1ccccc1)NC(=O)c1ccccc1 | 0.382
COC(=O)[C@@]1(Cc2ccc(OC)cc2)[C@H]2c3cc(C(=O)N4CCCC4)n(Cc4ccc(OC(F)(F)F)cc4)c3C[C@H]2CN1C(=O)c1ccccc1 | 0.891
CCC(CC)C(O)C1C=CC2C(=O)N(c3ccccc3)C(=O)C2N1Nc1ccc([N+](=O)[O-])cc1 (configuration not stated) | 0.761
COC(=O)C1N=C(c2ccc(OCCCO)cc2)N(c2ccccc2)O1 (configuration not stated) | 0.453
Cc1ccccc1C(O)C1C=CC2C(=O)N(c3ccccc3)C(=O)C2N1Nc1ccc([N+](=O)[O-])cc1 (configuration not stated) | 0.816
COCC1=C2[C@@H](CCc3ccccc3)OB(O)C[C@@H]2[C@@H]2C(=O)N(C)C(=O)[C@@H]2C1 | 0.808

Compound | composite z-score
O=C1O[C@H](c2ccccc2)[C@H](c2ccccc2)N2[C@H]1[C@@H](C(=O)N1CCCCCCC1)[C@]1(C(=O)Nc3ccc(C#CC4(O)CCCCCC4)cc31)[C@H]2c1ccccc1OCCO | 1.69
CCOC(=O)C1=CC[C@@H](c2ccccc2)N(S(=O)(=O)c2ccc(C)cc2)[C@H]1c1cccc(OC)c1 | 0.949
COc1cc(C(O)C2C=CC3C(=O)N(Cc4ccccc4)C(=O)C3N2n2cnnc2)cc(OC)c1OC (configuration not stated) | 1.23
COc1ccc([Si](C)(C)[C@@H]2[C@@H](CCn3cc([C@H](O)c4ccccc4)nn3)O[C@]3(C(=O)N(c4ccccc4)c4ccccc43)[C@H]2C)cc1 | 0.372
COc1cc(NN2C(C(O)c3ccccc3)C=CC3C(=O)N(C)C(=O)C32)cc(OC)c1OC (configuration not stated) | 0.784
NC(=O)N1C(=O)C2C(C1=O)C1C=C(CCCO)C2C(C2CC2)N1Cc1cccc(OC(F)(F)F)c1 (configuration not stated) | 0.561
O=c1cccc(-c2ccc(F)cc2)o1 | 0.457
CN(C)CCCCCCNC(=O)[C@@H]1C[C@@H]2C(=O)N[C@@H](CCCCN)C(=O)N2[C@@H]1c1ccc(O)cc1 | 1.56
COCCOC(=O)N1C(=O)[C@@]2(c3cc(C#Cc4ccc(OC)cc4)ccc31)[C@H](C(=O)NC[C@H](O)c1ccccc1)[C@H]1C(=O)O[C@H](c3ccccc3)[C@H](c3ccccc3)N1[C@@H]2c1ccc(OCCO)cc1 | 0.269
CC(C)C(=C=CC[C@@H](O)c1cccc(OCCO)c1)C[C@@H](O)c1ccccn1 | 0.139
C=C(CCCC)C(=O)CC[C@H](OC(C)=O)c1ccc(OCCO)cc1 | -0.146
C=C(CCCC)/C(=C/C[C@H](OC(C)=O)c1ccc(OCCO)cc1)c1cc(C(=O)OC)ccc1OC | 0.562
COc1cc2c(cc1O)C(c1ccc(CN3CCCC3)cc1)N(C)CC2 (configuration not stated) | -0.172
CC(C)[Si]1(C(C)C)OCc2cc(-c3ccc(-c4ccc(Cl)c(Cl)c4)o3)nc(CCc3ccccc3)c21 | 0.536
[N-]=[N+]=Nc1ccccc1[C@@H]1OC(c2ccc(OCCCO)cc2)=N[C@]1(Cc1ccccc1)C(=O)NCc1ccccc1 | 0.604
C=C(C)[C@@H]1CC=C(C(O)C2C=CC3C(=O)N(c4ccccc4)C(=O)C3N2Nc2ccc(C#N)cc2)CC1 (some centres not stated) | 0.749
